Values without a mark were called inactive. The call rests on the fitted dose curve; in most records, active means well fitted cell-killing curve with a large enough effect in the repeat runs; inconclusive means weak or mixed curves, or effect the other way; inactive means flat fitted curve, though single readings scatter.
Test: qHTS assay to identify small molecule HDAC inhibitors - cell viability counter screen (AID 1259365); further: nearly all actives have a fitted effect of over 50% in size
Conditions: HCT-116 viability, CellTiter-Glo ATP luminescence, 2 h; series mostly up to 92.4 µM; activity change, negative = cytotoxicity: at the top concentration
Source text: U.S. Tox21 Program National Center for Advancing Translational Sciences [NCATS] NIH Chemical Genomics Center [NCGC] U.S. Environmental Protection Agency [EPA] National Institutes of Environmental Health Sciences [NIEHS] National Toxicology Program [NTP] U.S. Food and Drug Administration [FDA] Tox21 Assay Overview: Histone deacetylases (HDACs) are a group of epigenetic enzymes that regulate gene expression by histone deacetylation. HDACs are capable of introducing epigenetic modifications and such aberrations contribute to the onset and progression of several human diseases, thus making HDACs a popular therapeutic target. For identifying endogenous class I/II HDAC inhibitors a homogenous, luminogenic HDAC I/II cell based assay was used to measure the relative activity of class I and II HDACs from cells. Wild type HCT-116 cells were used to screen Tox21 compound libraries for identifying class I/II HDAC inhibitors.
Tox21 Assay Protocol Summary: HCT-116 cells were dispensed at 1,500 per well in 5uL of culture medium into white solid bottom 1536-well plates (Greiner Bio-One, Monroe, NC) using a Multidrop Combi (Thermo Scientific, Waltham, MA) dispenser. The assay plates were incubated at 37 C and 5% CO2 for an overnight, and then 23nL of compounds dissolved in DMSO and positive control were transferred using a Pintool station (Wako, San Diego, CA). The assay plates were incubated at 37C and 5% CO2 for 2hr. After compound treatment, 4uL of CellTiter-Glo reagent (Promega Corporation, Madison, WI) was added to each well of the assay plates using Flying Reagent Dispenser (FRD, Aurora Discovery, San Diego, CA) and incubated the assay plates at room temperature for 30min. The luminescence signal was quantified using a ViewLux plate reader (Perkin Elmer, Shelton, CT).
On the % scale 0 is the no-effect control and ±100 the full control effect.

Structure (SMILES)	activity change, negative = cytotoxicity
CC(C)(O)C(=O)O	4.49%
CCCc1ccc(OC)cc1	3.24%
O=S(=O)(O)c1cc(Cl)c(Cl)cc1Cl	3.72%
CC(C)(C)N	4.9%
CC[C@H](NC(C)C)[C@H](O)c1ccc(O)c2[nH]c(=O)ccc12	-2.89% [at 42.5 µM]
O=C(Cl)c1ccc(F)c(Cl)c1	-0.531%
CCCCCCCCCCCCCCCCN	-0.0244% [at 42.5 µM]
COC(=O)C(C)(C)C	1.76%
CO[C@@H]1COCC[C@@H]1N[C@@H]1CC[C@@](C(=O)N2CCc3ncc(C(F)(F)F)cc3C2)(C(C)C)C1	0.512%
CCCCCCCCS	1.86%
COc1cc(C)c(Cc2cnc(N)nc2N)cc1OC	1.2% [at 42.5 µM]
Cc1cc(C)c(C)c(O)c1	-3.41%
CC(C)CCCCCOC(=O)CS	-1.17%
Oc1ccc(CCNCCCCCCNCCc2ccccc2)cc1O	-1.55% [at 42.5 µM]
CC(=O)Nc1ccccc1O	0.0968%
Cc1c(-c2cccnc2)c2ccccc2n1CCCCC(=O)O	2.09%
CC(C(=O)O)c1ccc2c(c1)Cc1cccnc1O2 (stereo not given)	1.92% [at 42.5 µM]
O=P(c1ccccc1)(c1ccccc1)c1ccccc1	-3.73%
CC1(C)[C@@H]2CC[C@]3(C2)[C@@H]1C(=O)CCC3(C)C	-16.3%
N#Cc1ccc(CC(=O)c2cccc(C(F)(F)F)c2)cc1	-7.98%

Structure (SMILES)	activity change, negative = cytotoxicity
CC(C)=CCC[C@H](C)CCO	-4.17%
CCCCCCCCCCCC(=O)OCC	1.75%
CCOc1ccccc1O	-3.19%
OCCOc1cccc(OCCO)c1	1.13%
CC(C)(Cc1c[nH]c2ccccc12)NCC(O)COc1ccccc1C#N (stereo not given)	-4.04% [at 42.5 µM]
CCn1nc(Cc2ccccc2)cc1C1CCN(C[C@H]2C[C@H](N(C)[C@@H](C(=O)O)C(C)C)C[C@@H]2c2cccc(F)c2)CC1	-0.475%
Cc1ccccc1CCO	-2.2%
CS(C)=O	-2.05%
C=CCCC	-1.71%
CC/C=C/CCO	0.483%
O=C(O)CCc1nc2ccccc2[nH]1	-0.802% [at 42.5 µM]
O=C(OCCCCCOC(=O)c1ccccc1)c1ccccc1	-0.192%
CCN(CCCCOC(=O)c1ccc(OC)c(OC)c1)C(C)Cc1ccc(OC)cc1 (stereo not given)	-3.21% [at 42.5 µM]
C=CC(C)(O)CC/C=C(/C)CCC=C(C)C (stereo not given)	-4.9%
C=C[Si](OCC)(OCC)OCC	-2.23%
O=C(O)c1ccc2c(c1)nc(C(=O)NC1CCN(C3CC3)CC1)n2Cc1cc(-c2ccc(Cl)s2)on1	0.77% [at 19 µM]
CCc1ccc(C(=O)C(C)CN2CCCCC2)cc1 (stereo not given)	-3.64% [at 42.5 µM]
CCc1cnc(C(=O)O)c(C(=O)O)c1	2.32%
CC(O)CN (stereo not given)	2.28%
COC=O	-4.91% [at 8.39 µM]

Source: PubChem BioAssay (Tox21)
